Many of the other results were omitted from the sample, so hits are more common in it than they were.
Ba CapD inh: Bacillus anthracis CapD inhibitors, primary screen, biochemical, fluorescence intensity | CapD gamma-glutamyltranspeptidase (Bacillus anthracis Ames Ancestor) | purified CapD enzyme, fluorescence intensity read-out; active compounds read low | z-score (test concentration not listed) | 140,000 compounds, 0.23% hits | AID 492967, 2010; in the data active = z-score mostly below about -2.9, no sharp cut-off; inactive = mostly above about -1.9
Starred values were filed as active, the others as inactive.

SMILES	Ba CapD inh
CC1=NN(c2ccc3c(S(=O)(=O)O)cc(S(=O)(=O)O)cc3c2)C(=O)C1	-6*
N#C/C=C/c1cc(C(F)(F)F)cc(C(F)(F)F)c1	-0.48
O=c1oc2cc(O)ccc2cc1-c1nnc(NC2CCCCC2)s1	6.4
Cc1cccc(NC(=O)C2CCCCC2)c1C(=O)O	-2*
CCc1nc(CN2CCN(c3ccc(C(F)(F)F)cn3)CC2)c(C)[nH]1	-0.68
COc1cccc(OCC(=O)Nc2ccc(OC(C)=O)cc2C(=O)O)c1	-10*
Cc1ccc(C)c(NC(=O)c2cccs2)c1	0.76
Cc1nc2ccc(C(=O)NCc3ccccc3)cc2nc1C	-1.3
O=C(Cc1ncn[nH]1)NCCc1ccccc1	-5.8*
CCCC(=O)n1nc(NCc2ccccc2)nc1NCc1ccccc1	-0.43
c1ccc(CN2CCC(c3ccco3)=N2)cc1	2.4
O=C1/C(=C/c2ccccc2)CCCc2ccccc21	-0.17
Cc1cc(C(F)(F)F)c2c(n1)sc1c(O)cc(=O)[nH]c12	5.8
COc1ccc(N/C(C)=C/C(=O)c2ccccc2)cc1	-1.1
COc1ccc(SCCC(=O)NCc2ccncc2)cc1	-2.1*
Cc1ccc(C)n1-c1ccc(C(=O)O)cc1O	-9*
CCOc1ccc(C=C(C#N)C#N)cc1	-0.18
Cc1ccc(S(=O)(=O)c2nc(NC3CCS(=O)(=O)C3)sc2Cl)cc1 (centres undefined)	0.27
C/C(C=Nc1ccccc1)=C\Nc1ccccc1	-5*
CCOc1ccc2c(c1)-c1c(ssc1=Nc1ccc(C)cc1)C(C)(C)N2C	-0.55
O=C1OC/C(=C(/O)c2ccccc2)C1=O	-3.1
CSC1=NSC2=NC(=O)/C(=C\c3ccc(-c4ccccc4)o3)C(=N)N12	-0.66
CCN1/C(=C\C(=S)Nc2ccccc2)Sc2ccccc21	-4.4*
N#Cc1c(NC(=O)CSc2nnc3ccccn23)sc2c1CCCC2	0.32
O=C(c1cccs1)N1CCC(c2nc(-c3cccs3)no2)CC1	0.16
SMILES	Ba CapD inh
COc1ccc(N2CCN(c3ncnc4c3cnn4-c3ccc(OC)cc3)CC2)cc1	-0.41
CSC(SC)=C(C#N)c1nc2ccccc2s1	-0.64
CC(C)CS(=O)(=O)C1=NN2C(=N)/C(=C\c3ccco3)C(=O)N=C2S1	-4.1*
CC1=[N+](CCC#N)c2ccccc2C1(C)C	0.33
O=C(O)CSCC(=O)Nc1ccc(-c2nc3ccccc3s2)cc1	82
Cc1ccc(Sc2cc(Br)c3noc4c3c2C(=O)c2ccccc2-4)cc1	-0.42
O=C(O)c1cc2ccc(O)cc2oc1=O	90
CON(C)C(=O)CCC(=O)NC1CCN2CCCc3cccc1c32 (centres undefined)	0.14
CN1CCN(Cc2ccc(O)c3ncccc23)CC1	-4.8*
COCCNC(=S)c1ccc(N(C)C)cc1	-4.9*
CCCCCc1ccc(/C=N/NC(=O)COc2ccccc2Cl)cc1	-1
O=C(Nc1ccc(N2CCOCC2)cc1)Nc1ccc2nc(-c3ccco3)c(-c3ccco3)nc2c1	-3.7
O=C(CCOC(Cc1cnccn1)c1ccc(C(F)(F)F)cc1)N1CCOCC1 (centres undefined)	-0.26
Cc1ccc(C)n1-c1sccc1C(=O)CC#N	0.39
CN1/C(=C/C(=O)c2ccco2)Sc2ccccc21	-2
COc1ccc(Cl)cc1NC(=O)Cn1nc(C(F)(F)F)c(Br)c1C	0.67
COc1cc(C2C(C(=O)OCCc3ccccc3)=C(C)NC3=C2C(=O)CC(C)(C)C3)cc(OC)c1OC (centres undefined)	0.9
Cc1ccc(C)c(SCC(=O)OCC(=O)N2CCCc3ccccc32)c1	-0.4
O=C(CSc1nnc(-c2ccccc2)c(-c2ccccc2)n1)Nc1ccc(F)cc1	-0.73
O=C(/C=C/c1ccc(Cl)cc1)C1(O)CCCCC1	-1.5
Cc1ccc(Sc2ncccc2NS(=O)(=O)c2ccc(F)cc2)cc1	0.53
O=C(O)CCC(=O)N1CCc2cc(S(=O)(=O)NCc3ccccc3)ccc21	-1.6
N#C/C(=C/c1ccc(-c2cccc(C(F)(F)F)c2)o1)c1ccc(C(=O)O)cc1	-2
Cc1ccc(-c2nc(S(=O)(=O)c3ccc(C)cc3)c(N(C)C)o2)cc1	-0.24
CCOC(=O)CCc1c(C)nc2ncnn2c1C	-0.22
SMILES	Ba CapD inh
COC(=O)c1ccccc1-n1cnc2ccccc2c1=O	2.8
COc1cc(C=C2C(=O)NC(=O)NC2=O)ccc1OCc1ccc(C(=O)O)cc1	0.84
CSc1ccc(C2C3CCCc4ccccc4C3=NN2CCO)cc1 (centres undefined)	56
NC(=Nc1ccccc1Cl)SCc1c(Cl)cccc1Cl	0.91
CN1C(=O)c2ccccc2C(C(=O)N2CCCCCC2)C1c1c[nH]c2ccccc12 (centres undefined)	0.15
O=C(NCCNc1ccc([N+](=O)[O-])cn1)NNC(=O)c1ccc([N+](=O)[O-])o1	-5.1*
CCCCn1c(=NC(=O)c2ccccc2)c(C(=O)OCC)cc2c(=O)n3ccccc3nc21	0.68
CCC(Nc1ccccc1)C(=O)N/N=C/c1ccccc1O (centres undefined)	-0.1
O=C(CSc1nnc(-c2ccco2)c(-c2ccco2)n1)Nc1ccc(C(=O)O)cc1	-11*
COc1ccc(/C=C2\SC(=S)N(CCC(=O)N3c4ccccc4Sc4ccccc43)C2=O)cc1	0.01
Cc1cc2c(cc1C)NC(c1ccc(N(C)C)cc1)C1=C(CC(C)(C)CC1=O)N2 (centres undefined)	-2.3
